Data as given in PubChem BioAssay AID1159580 (chemical genetic matrix, 2015).
About 2,000 (36%) of roughly 5,500 compounds were called active. Not shown: some 18% with an inconclusive outcome. No stated cut-off is given here; in the data, active means normalized growth mostly below about 0.91 (no sharp cut-off); inconclusive means no clear call, values can overlap the other calls; inactive means mostly above about 0.92. The list shows a part of the results.

Assay: chemical genetic growth profiling, strain panel (AID 1159580);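 further: tested at 20 µM; growth read once vehicle control cultures reached saturation at 30 °C; 1 = growth at the plate median or of vehicle wells; lower values mean less growth of the strain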
Settings: S. cerevisiae deletion strains, growth OD

Measured: normalized growth

CCCC1O[C@@H]2C[C@H]3[C@@H]4CCC5=CC(=O)C=C[C@]5(C)[C@H]4[C@@H](O)C[C@]3(C)[C@]2(C(=O)CO)O1 (stereo not given in full)
inactive: locus YAL040C, strain CLN3, hits give low values 1.06 | locus YCL061C, strain MRC1 (second series), hits give low values 0.998 | locus YER002W, strain NOP16, hits give low values 1.01 | locus YGR078C, strain PAC10, hits give low values 1.02 | locus YMR263W, strain SAP30, hits give low values 1 | locus YNL153C, strain GIM3, hits give low values 0.982 | locus YNL175C, strain NOP13, hits give low values 0.994 | locus YNL197C, strain WHI3, hits give low values 0.974 | locus YNL224C, strain SQS1, hits give low values 1.01 | locus YOR083W, strain WHI5 (second series), hits give low values 0.992
